Compound activity deposited in PubChem by National Center for Advancing Translational Sciences (NCATS).
Only some compounds are listed: those with a hit (about 3.2% of all), similar ones and a draw of the others.
p53null 39C tox – qHTS Screen for Compounds that Selectively Target Cancer Cells with p53 Mutations: Cytotoxicity of p53 Null Cells at the Nonpermissive Temperature; H1299 p53-null (neo) cells, 39C, ATPlite viability, 24 h; Potency, µM (series often up to 46.1 µM), hits mostly cytotoxic; 55,000 tested, 0.97% active; further: nearly all actives have a fitted effect of over 50% in size
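Cells seeded at 600/well, 37C overnight. Compound added (up to 46 uM), plates shifted to 39C for 24 hr. ATPlite added, luminescence read after 20 min at room temperature.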
mTORC1 inh – Acumen qHTS Assay for Inhibitors of the mTORC1 Signaling Pathway in MEF (Tsc2-/-, p53-/-) Cells: Sytravon. Tsc2-/- p53-/- MEF, phospho-rpS6 immunofluorescence/PI, 24 h. Potency, µM (top dose mostly 38.3 µM), usual class: inhibitors. 44,000 tested, 0.78% active. AID 493208, 2011; further: nearly all actives have a fitted effect of over 50% in size
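Tsc2-/-, p53-/- MEFs (empty-vector stable line) in DMEM + 10% FBS were treated with compounds 24 h at 37 degree Celsius, fixed, and immunostained for phospho-rpS6 (Alexa-488) with propidium iodide counterstain. Laser-scanning cytometry gave % positive cells, normalized against 7.5 nM rapamycin and DMSO.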
PMP22 txn – Cell-based coincidence reporter assay to measure PMP22 gene transcription in S16 Pmp22-F2sN cells - Primary screen; S16 Pmp22-F2sN Schwann cells, FLuc/NLuc coincidence luminescence, 24 h; Potency, µM (top dose mostly 57.5 µM), hits mostly inhibitors; 43,000 tested, 2% active; AID 1508649, 2021; active means clear falling dose curves in both reporters; inconclusive means both reporters move, but less clearly or upward; inactive means either reporter flat; the % is the NLuc reporter signal
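Luminescent read-out of sequential FLuc and NLuc signals from a reporter embedded in the Pmp22 3' UTR of S16 Schwann cells, taken after 24 h compound exposure at 37C; compounds reducing both signals score as inhibitors of expression.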
p53null 32C kill – qHTS Screen for Compounds that Selectively Target Cancer Cells with p53 Mutations: Cytotoxicity of p53 Null Cells at the Permissive Temperature. H1299-neo p53 null cells, ATP luminescence, 24 h, 32C. Potency, µM (doses to about 46.1 µM), actives largely listed as cytotoxic. 55,000 tested, 0.62% active; further: nearly all actives have a fitted effect of over 55% in size
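AC50 values derive from Hill modelling of qHTS concentration-response data (up to 46 uM) in H1299-neo cells. Cells were treated 24 h at 32C following overnight attachment at 37C; viability was read as cellular ATP.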
S16 F2sN tox – Cell viability qHTS assay in S16 Pmp22-F2sN cells; S16 Pmp22-F2sN Schwann cells (luciferase reporters placed in the Pmp22 gene) viability, CellTiter-Glo, 24 h; Potency, µM (doses to about 57.5 µM), most hits filed as cytotoxic; 43,000 tested, 0.48% active; further: nearly all actives have a fitted effect of over 65% in size
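CellTiter-Glo counter-screen, qHTS, 1536-well. Cells: S16(c9) Pmp22-F2sN, 500-1,000/well in DMEM + 10% FBS. Cpd 23 nL pin transfer, 24 h, 37C/5% CO2. Read: luminescence, CCD imager.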
NLuc saturating – Biochemical NLuc saturation counterscreen for small molecule modulators of PMP22 gene expression - Nano-Glo assay; shares compounds with PMP22 txn; Secreted NLuc enzyme (filtered S16 cell medium), Nano-Glo luminescence; Potency, µM (series often up to 57.5 µM), usual class: inhibitors; 690 tested, 4% active; AID 1508638, 2021
NLuc Km ctr – Biochemical coelenterazine-based NLuc counterscreen for small molecule modulators of PMP22 gene expression - Km assay | shares compounds with PMP22 txn | secreted NLuc enzyme, coelenterazine luminescence, Km conditions | Potency, µM (top dose mostly 57.5 µM), hits mostly inhibitors | 690 tested, 5% active
FLuc counter – Biochemical FLuc counterscreen for small molecule modulators of PMP22 gene expression. Potency, µM (doses to about 57.5 µM), most hits filed as inhibitors. shares compounds with PMP22 txn. purified P. pyralis FLuc, luminescence, 10 min. 690 tested, under 10 active
Target sequence (P08659 whole entry, looked up): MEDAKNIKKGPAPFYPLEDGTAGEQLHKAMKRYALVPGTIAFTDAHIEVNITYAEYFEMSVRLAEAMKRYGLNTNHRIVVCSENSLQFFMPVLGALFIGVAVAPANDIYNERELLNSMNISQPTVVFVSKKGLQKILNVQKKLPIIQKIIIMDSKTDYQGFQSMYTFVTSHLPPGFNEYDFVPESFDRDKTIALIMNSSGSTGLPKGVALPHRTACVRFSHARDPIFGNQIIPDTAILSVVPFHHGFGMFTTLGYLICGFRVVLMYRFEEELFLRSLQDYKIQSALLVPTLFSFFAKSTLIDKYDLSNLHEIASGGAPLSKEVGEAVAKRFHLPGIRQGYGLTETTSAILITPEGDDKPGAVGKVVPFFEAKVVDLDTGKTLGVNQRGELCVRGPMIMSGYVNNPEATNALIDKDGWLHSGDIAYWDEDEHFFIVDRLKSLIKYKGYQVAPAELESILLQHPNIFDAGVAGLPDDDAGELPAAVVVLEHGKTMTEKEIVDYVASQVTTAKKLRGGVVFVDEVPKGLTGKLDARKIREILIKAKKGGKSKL
S16 F2sN tox cnf – Cell viability qHTS assay in S16 Pmp22-F2sN cells - Confirmatory screen; 690 tested, 7% active; shares compounds with PMP22 txn; Potency, µM (highest dose often 57.5 µM), most hits filed as cytotoxic; S16 Schwann cells viability, CellTiter-Glo ATP luminescence, 24 h
PMP22 txn cnf – Cell-based coincidence reporter assay to measure PMP22 gene transcription in S16 Pmp22-F2sN cells - Confirmatory screen; 690 tested, 22% active; Potency, µM (top dose mostly 57.5 µM), usual class: inhibitors; S16 Schwann cells Pmp22-F2sN, dual luciferase, 24 h; shares compounds with PMP22 txn; active means clear falling dose curves in both reporters; inconclusive means both reporters move, but less clearly or upward; inactive means either reporter flat; the % is the FLuc reporter signal
PMP22 HiBiT cnf – Cell-based HiBiT reporter assay to measure PMP22 protein expression in S16 Pmp22-HiBiT cells - Confirmatory screen. AID 1508647, 2021. S16 Schwann cells Pmp22-HiBiT, luminescence, 48 h. shares compounds with PMP22 txn. 95 tested, under 10 active. Potency, µM (titrated, usually from 27.9 µM), hits mostly inhibitors
Target sequence (P25094 whole entry, looked up): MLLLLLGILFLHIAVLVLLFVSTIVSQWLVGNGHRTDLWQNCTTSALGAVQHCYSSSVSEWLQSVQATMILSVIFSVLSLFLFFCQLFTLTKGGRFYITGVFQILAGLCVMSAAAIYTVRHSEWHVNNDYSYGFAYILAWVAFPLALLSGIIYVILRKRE
Each line names hits and unclear results; the compound was inactive in the other large screens (follow-up assays come after a bar, where shown). Unless noted, the call rests on the fitted dose curve; in most records, active means well fitted curve in the direction sought with a large enough effect; inconclusive means small, poorly fitted or top-dose-only effect, or another doubt; inactive means no such curve, though single readings can be large; an effect the other way counts as inactive or inconclusive.

O=C(CCOc1ccccc1)N(Cc1cccnc1)c1nc2ccc(F)cc2s1	PMP22 txn 13µM, S16 F2sN tox 25µM | NLuc saturating inconclusive | NLuc Km ctr inconclusive | FLuc counter inactive | S16 F2sN tox cnf inactive | PMP22 txn cnf inactive
C=CCSc1nc2ccccc2n1S(=O)(=O)c1ccc(C)cc1	none (no result: mTORC1 inh, PMP22 txn, S16 F2sN tox)
CCc1ccc(CNC(=O)c2cnc3c(C)cccn3c2=O)cc1	none
O=C(CCn1cccn1)NCc1ccc(Cl)cc1	none
CCCCOC(=O)c1ccc(Nc2nc3ccccc3c3nnc(C)n23)cc1	none
CCOC(=O)c1[nH]c2c(c1Cc1ccccc1)C(=O)CC(c1ccc(OC)cc1)C2 (configuration not stated)	none
Cc1cccc(CCn2c(=O)c3ccccc3n(CC(=O)Nc3ccccc3F)c2=O)c1	PMP22 txn 16µM | NLuc saturating inactive | NLuc Km ctr inactive | FLuc counter inactive | S16 F2sN tox cnf inactive | PMP22 txn cnf inactive
COc1ccc(-c2cc(C(F)(F)F)nc(SCCC(=O)Nc3ccccc3F)n2)cc1	none
CCOC(=O)c1cc2c(=O)n3ccccc3nc2n(CC(C)C)c1=NC(=O)COc1ccc(Cl)cc1	PMP22 txn 16µM | NLuc saturating inactive | NLuc Km ctr inactive | FLuc counter inactive | S16 F2sN tox cnf inactive | PMP22 txn cnf inconclusive
COc1ccc(NC(=O)Cn2c(=O)n(Cc3ccccc3Cl)c(=O)c3cc(OC)c(OC)cc32)cc1OC	PMP22 txn 13µM | NLuc saturating inactive | NLuc Km ctr inactive | FLuc counter inactive | S16 F2sN tox cnf inactive | PMP22 txn cnf inactive
Cc1cccc(NC(=O)Cn2ncc3c4ccccc4n(Cc4ccccc4)c3c2=O)c1C	none
O=C(Cn1c(=O)n(Cc2ccccc2)c(=O)c2sc3ccccc3c21)Nc1ccc(F)cc1	p53null 39C tox inconclusive, PMP22 txn 14µM, S16 F2sN tox inconclusive | NLuc saturating inactive | NLuc Km ctr inactive | FLuc counter inactive | S16 F2sN tox cnf inconclusive | PMP22 txn cnf inconclusive
CN(Cc1ccccc1)C(=O)c1ccc2c(c1)N(Cc1ccc(Cl)cc1)C(=O)c1ccccc1S2=O (configuration not stated)	PMP22 txn inconclusive
CCc1ccc(N2C(=O)CSC23C(=O)N(Cc2cccc(OC)c2)c2ccccc23)cc1 (configuration not stated)	PMP22 txn 13µM, S16 F2sN tox inconclusive | NLuc saturating inactive | NLuc Km ctr inactive | FLuc counter inactive | S16 F2sN tox cnf inactive | PMP22 txn cnf inactive
Cc1ccccc1CC1C(=O)Nc2ccc(Br)cc21 (configuration not stated)	S16 F2sN tox inconclusive
Cc1ccc(C(=O)c2oc3ccccc3c2NC(=O)COc2ccccc2Cl)cc1	none
Cc1ccc(C)c(Nc2nc3nonc3nc2Nc2cccc(C)c2C)c1	p53null 39C tox inconclusive, PMP22 txn inconclusive, S16 F2sN tox inconclusive
CCN(c1ccccc1)S(=O)(=O)c1ccc2[nH]cc(C(=O)NCc3ccc(C)cc3)c(=O)c2c1	PMP22 txn 13µM | NLuc saturating inactive | NLuc Km ctr inactive | FLuc counter inactive | S16 F2sN tox cnf inactive | PMP22 txn cnf inactive
CN(C)CCNC(=O)c1ccc(Cn2c(SCc3ccc(F)cc3)nc3cccnc32)cc1	none
Cc1ccc(C)c(N2CCN(CCCNC(=O)c3cnn(-c4cccc(Cl)c4)c3C3CCN(C(=O)OC(C)(C)C)CC3)CC2)c1	p53null 39C tox inconclusive, mTORC1 inh inconclusive, PMP22 txn inconclusive, S16 F2sN tox inconclusive
COc1ccc(NC(=O)Cn2c(=O)n(Cc3ccc(C(=O)NCc4ccccc4Cl)cc3)c(=O)c3ccccc32)cc1OC	none
O=C(CCCCn1c(=O)c2ccccc2n(CC(=O)Nc2ccc(F)cc2F)c1=O)NCc1ccccc1Cl	PMP22 txn 16µM | NLuc saturating inactive | NLuc Km ctr inactive | FLuc counter inactive | S16 F2sN tox cnf inactive | PMP22 txn cnf inconclusive
COc1ccccc1CNC(=O)CCCCn1c(=O)c2ccccc2n(Cc2ccccc2C)c1=O	PMP22 txn 14µM | NLuc saturating inactive | NLuc Km ctr inconclusive | FLuc counter inactive | S16 F2sN tox cnf inactive | PMP22 txn cnf inconclusive
O=c1c2c3c(sc2n(Cc2ccccc2F)c(=O)n1-c1ccc(Cl)cc1)CCCC3	PMP22 txn 10µM | NLuc saturating inactive | NLuc Km ctr inactive | FLuc counter inactive | S16 F2sN tox cnf inactive | PMP22 txn cnf inconclusive
